In general, inhibition refers to the relative decrease from the control value, in per cent.

Molecules are shown by their SMILES. Out of some 65,000 compounds screened, about 45 (0.07%) were called active. Many of the other results were omitted from the sample, so actives are more common in it than they were. Unmarked numbers belong to inactive results.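 How the source made its calls: active means inhibition above the mean of compound-free control plate wells plus 3 SD (cut at about 14% in these data); inactive means the rest.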

The target in the assay is Collagenase 3 (Homo sapiens) (UniProt P45452). The experiment in a line: human MMP13 inhibitors, primary screen, biochemical, FRET peptide cleavage (AID 570).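 Further: 0% = DMSO wells and 100% = wells with reference MMP-13 inhibitor after basal subtraction.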 Conditions: MMP-13 fTHP FRET cleavage, Mca fluorescence; at 4 µM; hits give high values.
Regarding `O=C(CSc1n[nH]c(-c2cccnc2)n1)Nc1ccnc2ccccc12`, the inhibition is -1.2%.

As to `Cc1cccc(-n2c(O)c(C=Nc3ccccc3N)c(=O)[nH]c2=O)c1`, the inhibition is -15.8%.

Take `O=C(COc1ccccc1)N1CCc2ccccc2C1`: the inhibition was 1.4%.

With `Cc1cc(C)c(C#N)c(SCc2ccc3c(c2)OCO3)n1`, the inhibition was 3.3%.

Take `COc1cccc(-c2nnc(N(C)C(=O)c3ccno3)s2)c1`: the inhibition was -8.4%.

Consider `O=C(O)CCSc1nnc(-c2ccccc2)n1-c1ccccc1`, for which the inhibition was -3.8%.

In the case of `CCOC(=O)C(CCOc1cccc(CC)c1)C(=O)OCC`, the inhibition is 4.3%.

Regarding `O=c1nc2s/c(=C\c3ccco3)c(=O)n2nc1Cc1ccccc1`, the inhibition is 0.1%.

Take `CC(C)(C)c1csc(NC2=NS(=O)(=O)c3ccccc32)n1`: the inhibition was 0.2%.

Consider `OC(COc1cccc2ccccc12)CN1CCN(c2ccccn2)CC1` (stereo not drawn), for which the inhibition is 0.9%.

Turning to `CCOc1nc(-c2ccc(OC)cc2)ccc1-c1noc(-c2cc(OC)c(OC)c(OC)c2)n1`, the inhibition was -11.5%.

On to `COc1ncnc2c1N=C1CC(C)(C)CC(N)=C1S2`, for which the inhibition was 1.4%.

As for `CN(C)CCOC(=O)C(c1ccccc1)C1(O)CCCC1` (stereo not drawn), the inhibition is 3.8%.

Regarding `O=C(C1CCN(S(=O)(=O)c2cccs2)CC1)N1CCCCCC1`, the inhibition was 6.3%.

Regarding `CCN(CC)Cc1c(C(=O)OC)nnn1-c1nonc1N`, the inhibition is -0.9%.

As to `CCCCN(C)C(=O)c1ccc2c(c1)N(CC)C(=O)c1ccccc1S2(=O)=O`, the inhibition is -4.5%.

Take `CCOc1ccccc1C(=O)NCc1ccco1`: the inhibition is 3.2%.

For `CCc1nnc(NC(=O)c2c(O)c3c([nH]c2=O)CCCC3)s1`, the inhibition is -11%.

Turning to `Cc1noc(C)c1CSc1nc2cc(S(=O)(=O)N3CCOCC3)ccc2o1`, the inhibition is -0.9%.

As to `OCc1n[nH]c(CO)n1`, the inhibition was -2.9%.

On to `CCCn1c(SCC(=O)N2CCc3ccccc32)nnc1-c1ccncc1`, for which the inhibition is -0.9%.

For `Cc1nc(CNS(=O)(=O)c2cccnc2)cs1`, the inhibition was 2.4%.

As to `Cc1ccccc1C(OCC(O)CN1CCCCC1CCO)c1ccccc1` (stereo not drawn), the inhibition is 1.3%.

`COc1ccccc1N1CCN(C(=O)c2cn(-c3ccccc3)nc2-c2cccnc2)CC1`: the inhibition is -5.4%.

Turning to `O=C(O)C1CCN(S(=O)(=O)N2CCOCC2)CC1`, the inhibition is -0.5%.

Turning to `C=CCOc1ccc(C2/C(=C(\O)c3c(C)[nH]c(C(=O)OC)c3C)C(=O)C(=O)N2CCN(C)C)cc1` (stereo not drawn), the inhibition is 2.9%.

With `C=CCNC(=O)c1cc(-c2ccccc2O)on1`, the inhibition was 6%.

As to `CCN1CCN(Cc2c(O)ccc3c(=O)c(-c4ccc(OC)c(OC)c4)c(C(F)(F)F)oc23)CC1`, the inhibition was 4.7%.

On to `Cc1ccc(S(=O)(=O)Cn2nnnc2CN2CCN(Cc3ccc4c(c3)OCO4)CC2)cc1`, for which the inhibition was -3.7%.

For `Cc1ccc(Cc2cncc(O)c2)cc1S(=O)(=O)O`, the inhibition is 1.3%.

Consider `CCOC(=O)C1=C(C)NC(C)=C(C(=O)OCC)C1c1ccccn1`, for which the inhibition was -0.7%.

`Cc1ccc(S(=O)(=O)NCC(=O)OCC(=O)N2CCc3ccccc32)cc1`: the inhibition was -2.9%.

With `CCOC(=O)N1CCC(NC(=O)Cn2cc3c(n2)CCCCC3)CC1`, the inhibition was 3%.

Consider `Cc1ccc(-c2noc(CSc3nnc(-c4ccccc4)n3C)n2)cc1`, for which the inhibition is 7.2%.

Take `COc1ccc(CC(=O)c2ccc(O)cc2O)cc1OC`: the inhibition was 2%.

As for `Cc1oc(-c2cccc(Cl)c2)[n+]([O-])c1C`, the inhibition was -6.2%.

With `CCC/C(O)=C1\C(=O)CC(C)(C)CC1=Nc1ccccc1OC`, the inhibition was -1.2%.

As to `CCOC(=O)c1sc(=S)n(-c2cccc(OC)c2)c1N`, the inhibition was 5.8%.

For the molecule `CN(c1ccccc1)c1ccc(/C=c2\s/c(=C(/C#N)C(=O)C(C)(C)C)n(Cc3ccco3)c2=O)cc1`, the inhibition was 15.4% (active).

Turning to `CCC(C)(C)NC(=O)C(c1cccn1C)N(Cc1ccc(C)cc1)C(=O)Cn1nnc2ccccc21` (stereo not drawn), the inhibition was 2.1%.

`Cc1ccsc1-c1nc(CSCC(=O)NCCN2CCCC2)c(C)o1`: the inhibition is -72.5%.

For the molecule `FC(F)(F)c1cc(-c2cccs2)nc(NCc2ccco2)n1`, the inhibition was -3.9%.

For `Cc1cc(Nc2cccc(C)c2C)n2ncnc2n1`, the inhibition is 6.6%.

For `Cn1c(Cc2csc(N)n2)nnc1SC/C=C/c1ccccc1`, the inhibition was 6.2%.

In the case of `O=C(Nc1ccc2c(c1)OCCO2)C1CCCN(c2ncccn2)C1` (stereo not drawn), the inhibition is 4.5%.

On to `Cc1cc(/C=N/n2cnnc2)c(C)n1-c1ccc2ncccc2c1`, for which the inhibition was -12%.

Regarding `Cc1ccsc1CNn1cnnc1SCc1ccccc1F`, the inhibition is 9.3%.

On to `CCc1c(C)nc(N2CCN(Cc3ccccc3)CC2)[nH]c1=O`, for which the inhibition is -7.8%.

On to `O=C(Cn1c(-c2cncs2)nc2ccccc21)NC1CCCC1`, for which the inhibition is -3.3%.

With `CCCN1CC=C2C(C#N)=C(N)C(C#N)(C#N)C(c3cc(OC)ccc3OC)C2C1` (stereo not drawn), the inhibition was -14.3%.

As for `COc1ccc(-n2nnc3c(=O)n(CC(=O)OCc4ccccc4)cnc32)cc1`, the inhibition is 1.8%.

For `COc1cccc(-n2cc3c(c2-c2ccccc2)c(=O)n(C)c(=O)n3C)c1`, the inhibition is -1.8%.

Take `CN(C)/C=C/c1c(C#N)c(=O)ncn1Cc1ccccc1`: the inhibition was 2.5%.

As to `CC(=O)NC(C)(C)C1CC=C(C)/C(=N\O)C1` (stereo not drawn), the inhibition is 4.1%.

In the case of `Cc1cc(NC(=O)CN2CCCCC2C)nc2c1c(=O)oc1ccccc12` (stereo not drawn), the inhibition is 0.1%.

For the molecule `CCn1c(SCC(=O)c2ccc(Cl)s2)nnc1-c1cccs1`, the inhibition was -2.1%.

On to `COc1ccc(CN2CN(C(C)C)CSC2=S)cc1`, for which the inhibition was 1%.

On to `COc1ccccc1N1CC(O)=C(c2nc3ccccc3s2)C1=N`, for which the inhibition was -5.8%.

On to `Cc1cc(C(F)(F)F)n2ncc(-c3ccccc3)c2n1`, for which the inhibition is 3.8%.

For `COc1ccccc1OCCC(=O)OCC(=O)NC(=O)NC(C)(C)C`, the inhibition is 3.7%.

For the molecule `COc1ccccc1N(CC(=O)N1CCCCC1)S(=O)(=O)c1ccccc1`, the inhibition was 2.1%.

On to `COc1cc(C(O)c2nc3ccccc3n2C)cc(OC)c1OC` (stereo not drawn), for which the inhibition was 1%.

Take `C=CCNc1nnc(C)c2ccccc12`: the inhibition is 3.5%.

With `O=C(Nc1ccc(Cl)cn1)c1cnn2cccnc12`, the inhibition was -1.1%.

As for `O=C(OCc1ccccc1F)c1ccc2c(c1)OCCO2`, the inhibition is -0.1%.

For `O=C(NCCCN1CCN(c2ccccc2F)CC1)C1CCC(=O)N1C1CCCCC1` (stereo not drawn), the inhibition was 1.3%.

On to `CCOC(=O)N1CCN(C(=O)C2CCN(S(C)(=O)=O)CC2)CC1`, for which the inhibition was -0.8%.

Take `COc1ccccc1NC(=O)CSc1nnc(-c2ccoc2C)n1CCc1ccccc1`: the inhibition was -3.7%.

On to `Cc1nc(NC(CC(C)C)C(=O)O)c2nc(C)oc2n1` (stereo not drawn), for which the inhibition was 0%.

Regarding `COc1ccc(O)c(C(=O)c2cnc3onc(C(C)C)c3c2)c1`, the inhibition is 8.5%.

With `CCOC(=O)CSc1nnc(CNc2ccc(F)cc2)o1`, the inhibition is -2.2%.

For the molecule `COC(=O)c1ccc(CSc2nc3ccccc3c(=O)n2-c2cccc(OC)c2)o1`, the inhibition is -1.5%.

On to `CCOC(=O)N1CCC(Nc2c(NCCCN3CCN(c4ccc(OC)cc4)CC3)c(=O)c2=O)CC1`, for which the inhibition was 2.1%.

Take `C=CCC(NCCCO)c1cccc(OC)c1OC` (stereo not drawn): the inhibition is -1.4%.

As to `CC12CCC(C(=O)N3CCN(c4ncccn4)CC3)(c3nc4ccccc4nc31)C2(C)C` (stereo not drawn), the inhibition was 0.1%.

For the molecule `COCCNCCOCCOc1cccc(OC)c1`, the inhibition is -0.9%.

`CN(C(=O)C1CCOC1)c1nnc(-c2cccnc2)s1` (stereo not drawn): the inhibition was -4.2%.

With `COc1ccc(NS(=O)(=O)c2ccc(NC(=O)C(C)(C(F)(F)F)C(F)(F)F)cc2)nn1`, the inhibition was -10.5%.

In the case of `Cc1ccc(NC(=O)Cn2nc(C)c3ccccc3c2=O)c(C)c1`, the inhibition was 0.6%.

`CCN1C(=O)/C(=C\N2CCN(c3cccc(Cl)c3)CC2)SC1=S`: the inhibition was 4.2%.

With `CCOC(=O)c1ccc(-n2c(C)nc3c(cnn3-c3ccccc3C)c2=O)cc1`, the inhibition was 7.5%.

With `Cc1cc(C)nc(N2C(=O)CC(Cc3ccccc3)C2=O)n1` (stereo not drawn), the inhibition was 2.4%.

As to `Cn1c(=O)c2c(nc(Br)n2CCSc2nc3ccccc3o2)n(C)c1=O`, the inhibition was 0.1%.

Consider `N#CC1=C(N)Oc2n[nH]c(CSc3ccccc3)c2C12C(=O)Nc1ccccc12` (stereo not drawn), for which the inhibition was 1.5%.

Regarding `CC1(C)CC(=O)C(C=NCc2cccnc2)=C(O)C1`, the inhibition was 2.8%.

For the molecule `CC(C)(C)n1nnnc1C(c1cccs1)N(Cc1cccnc1)CC1CCCO1` (stereo not drawn), the inhibition is -3.9%.

Consider `O=c1[nH]c(=O)n(Cc2ccco2)c2c1C(C(F)(F)F)(C(F)(F)F)N=C(c1ccco1)N2`, for which the inhibition was -3.7%.

`COc1ccc(S(=O)(=O)N2CCCCC2)cc1Br`: the inhibition is 3.3%.

Consider `O=C(CSc1nnc(-c2c[nH]c3ccccc23)n1-c1ccc(F)cc1)NCc1ccco1`, for which the inhibition is 6.1%.

Regarding `COc1cc2ccccc2cc1C(=O)Nc1ccc(S(=O)(=O)Nc2cc(C)on2)cc1`, the inhibition is -1.9%.

On to `CCCCCCC(=O)N(O)C1CC(=O)N(c2ccccc2)C1=O` (stereo not drawn), for which the inhibition was 1%.

Consider `O=C(CN1CCN(c2ncc(C(F)(F)F)cc2Cl)CC1)Nc1ccc2c(c1)OCO2`, for which the inhibition was 2.7%.

As for `CC(C)(C)c1cc(CN2CCN(CCC#N)CC2)cc(C(C)(C)C)c1O`, the inhibition was -0.2%.

`CSCCC(NC(N)=O)C(=O)N(C)CC(=O)Nc1ccc(C)cc1` (stereo not drawn): the inhibition is -2.4%.

For `c1nc(COc2nsnc2N2CCOCC2)cs1`, the inhibition is 2.5%.

As for `Cc1[nH]c2ccccc2c1C(=O)CSCC(=O)O`, the inhibition is -0.3%.

For `CCc1nnc(NC(=O)CSc2nnc(Cc3ccccc3)n2-c2ccc(OC)cc2)s1`, the inhibition was 3.3%.

On to `CCOC(=O)[C@H]1CCC[C@@H](NS(=O)(=O)c2ccc(NC(C)=O)cc2)C1`, for which the inhibition was 0%.

The record behind these values is PubChem BioAssay AID570 (The Scripps Research Institute Molecular Screening Center, 2006).
